Measurements taken from the antibiotic and cytotoxicity screens of Wong et al. (2023).
The campaign covered roughly 39,000 compounds. About 1,500 (3.8%) were called active. This is one part of a sample in which actives are shown more often than they occur.

Test system: HSkMC (human skeletal muscle cells)
Assay: cytotoxicity call (relative viability < 0.9)
Conditions: 10 µM

| Compound | cytotoxicity call |
| --- | --- |
| C[C@H](CO)N1C[C@H](C)[C@@H](CN(C)Cc2ccncc2)Oc2ccc(NS(=O)(=O)c3ccc(F)cc3)cc2C1=O | inactive |
| C[C@H]1CN([C@@H](C)CO)C(=O)c2cccc(NC(=O)Nc3ccc(C(F)(F)F)cc3)c2O[C@H]1CN(C)C(=O)Nc1ccc(F)cc1 | inactive |
| C[C@@H]1CN([C@@H](C)CO)C(=O)Cc2cc(NS(=O)(=O)c3cn(C)cn3)ccc2O[C@H]1CN(C)C(=O)Nc1ccccc1 | inactive |
| O=C(C[C@H]1CC[C@@H]2[C@H](COC[C@H](O)CN2C(=O)Nc2cccc(Cl)c2)O1)NCCCN1CCOCC1 | inactive |
| COCCNC(=O)NC(=O)COC(=O)c1cccn1C | inactive |
| C[C@H](CO)N1C[C@H](C)[C@H](CN(C)Cc2ccc(C(F)(F)F)cc2)OCCCC[C@H](C)Oc2ccc(NS(C)(=O)=O)cc2C1=O | inactive |
| CO[C@H]1CN(C)C(=O)c2cc(NC(=O)NC3CCCCC3)ccc2OC[C@H](C)N(CCc2ccccc2)C[C@@H]1C | inactive |
| COc1ccccc1C#Cc1ccc2c(c1)O[C@@H](CN(C)Cc1cccnc1)[C@H](C)CN([C@@H](C)CO)S2(=O)=O | active |
| C[C@@H]1CCCCO[C@H](CN(C)Cc2ccc(C(=O)O)cc2)[C@H](C)CN([C@@H](C)CO)C(=O)c2cc(NC(=O)c3ccccc3)ccc2O1 | inactive |
| C[C@@H]1CCCCO[C@@H](CN(C)CC2CCCCC2)[C@H](C)CN([C@@H](C)CO)C(=O)c2cc(NC(=O)Nc3cccc4ccccc34)ccc2O1 | inactive |
| C[C@@H]1CCCCO[C@H](CN(C)C(=O)CCC(F)(F)F)[C@H](C)CN([C@@H](C)CO)C(=O)c2cc(NS(=O)(=O)c3ccc(Cl)cc3)ccc2O1 | inactive |
| C[C@H](CO)N1C[C@H](C)[C@H](CN(C)Cc2ccc(C(F)(F)F)cc2)Oc2ccc(NS(=O)(=O)c3ccc(Cl)cc3)cc2C1=O | active |
| C[C@@H]1CN([C@@H](C)CO)C(=O)Cc2cc(NC(=O)Nc3ccc(C(F)(F)F)cc3)ccc2O[C@H]1CN(C)Cc1ccc(-c2ccccc2)cc1 | active |
| C[C@@H]1CN([C@@H](C)CO[Si](C)(C)C(C)(C)C)C(=O)c2cc(NC(=O)Nc3ccccc3)ccc2O[C@@H](C)CCCCO[C@H]1CN(C)S(=O)(=O)c1ccc(F)cc1 | inactive |
| C[C@H]1CCCCO[C@@H](CN(C)CC2CCCCC2)[C@@H](C)CN([C@@H](C)CO)C(=O)c2cc(NC(=O)Nc3ccc(F)cc3)ccc2O1 | inactive |
| COc1ccc(OCC(=O)NCC(=O)O)cc1 | inactive |
| CNC(=O)c1ccccc1N | inactive |
| CCCCCOc1ccc(-c2cc(-c3ccc(C(=O)N[C@H]4C[C@@H](O)[C@@H](O)NC(=O)[C@H]5[C@@H](O)[C@@H](C)CN5C(=O)[C@H]([C@@H](O)CC(N)=O)NC(=O)[C@H]([C@@H](O)[C@@H](O)c5ccc(O)c(OS(=O)(=O)O)c5)NC(=O)[C@H]5C[C@@H](O)CN5C(=O)[C@H]([C@@H](C)O)NC4=O)cc3)no2)cc1 | inactive |
| C[C@@H]1CN([C@H](C)CO)C(=O)Cc2cc(NC(=O)Nc3ccc(F)cc3)ccc2O[C@@H]1CN(C)CC1CCCCC1 | active |
| C[C@@H]1CN([C@H](C)CO)C(=O)c2cc(NS(=O)(=O)c3ccc(F)cc3)ccc2O[C@@H]1CN(C)Cc1ccc(Cl)c(Cl)c1 | inactive |
| CC(C)CCCC(C)C1CCC2C3CCC4CC(O)CCC4(C)C3CCC12C (stereo not drawn) [5alpha-CHOLESTANOL ] | inactive |
| C[C@@H]1CCCCO[C@H](CN(C)C(=O)Nc2ccc3c(c2)OCO3)[C@@H](C)CN([C@@H](C)CO)C(=O)c2cc(NC(=O)CCC(F)(F)F)ccc2O1 | inactive |

| Compound | cytotoxicity call |
| --- | --- |
| C[C@@H]1CCCCO[C@@H](CN(C)Cc2ccc(Cl)c(Cl)c2)[C@H](C)CN([C@@H](C)CO)C(=O)c2cc(NS(=O)(=O)c3ccccc3)ccc2O1 | active |
| Cc1ccc(S(=O)(=O)Nc2ccc3c(c2)C(=O)N([C@H](C)CO)C[C@@H](C)[C@@H](CN(C)Cc2ccc(Cl)c(Cl)c2)OCCCC[C@H](C)O3)cc1 | inactive |
| CCOc1cc(C(C)(C)C)ccc1C1=N[C@@](C)(c2ccc(Cl)cc2)[C@@](C)(c2ccc(Cl)cc2)N1C(=O)N1CCN(CCCS(C)(=O)=O)CC1 | active |
| CC(C)CCC[C@@H](C)[C@H]1CC[C@H]2[C@@H]3C[C@@H](O)[C@@]4(O)C[C@@H](O)CC[C@]4(C)[C@H]3CC[C@]12C [CHOLESTAN-3beta,5alpha,6beta-TRIOL ] | active |
| COc1ccc(C(=O)O)cc1 | inactive |
| C[C@H](CO)N1C[C@H](C)[C@@H](CN(C)Cc2ccc(-c3ccccc3)cc2)Oc2ccc(NC(=O)Nc3ccccc3)cc2C1=O | inactive |
| C[C@@H]1CCCCO[C@@H](CN(C)S(=O)(=O)c2ccccc2)[C@@H](C)CN([C@@H](C)CO)C(=O)c2cc(NC(=O)C3CCCCC3)ccc2O1 | inactive |
| C[C@H]1CN([C@@H](C)CO)C(=O)Cc2cc(NC(=O)Nc3ccc(C(F)(F)F)cc3)ccc2O[C@@H]1CN(C)Cc1ccc(Oc2ccccc2)cc1 | active |
| C[C@@H]1CN([C@H](C)CO)C(=O)c2cc(NS(=O)(=O)c3ccccc3)ccc2O[C@@H]1CN(C)Cc1ccc(-c2ccccc2)cc1 | inactive |
| O=C1C=CC(O)(/C=C/C(=O)O[C@@H]2[C@@H](O)[C@H](Oc3ccc(O)cc3)O[C@H](CO)[C@H]2O)C=C1 | inactive |
| C[C@@H]1CN([C@@H](C)CO)C(=O)c2cccc(NC(=O)Nc3ccc(C(F)(F)F)cc3)c2O[C@@H]1CN(C)S(=O)(=O)c1ccc(Cl)cc1 | inactive |
| COc1ccc(C#Cc2cnc3c(c2)C(=O)N([C@H](C)CO)C[C@@H](C)[C@@H](CN(C)C(=O)CC2CC2)O3)cc1 | inactive |
| COc1ccc(S(=O)(=O)N(C)C[C@@H]2Oc3ccc(NS(=O)(=O)c4c(C)noc4C)cc3C(=O)N([C@H](C)CO)C[C@@H]2C)cc1 | inactive |
| COc1ccc(-c2cnc3c(c2)C(=O)N([C@H](C)CO)C[C@H](C)[C@H](CN(C)S(=O)(=O)c2ccc(F)cc2)O3)cc1 | inactive |
| COc1cc(-c2ccc(NN=C3C=Cc4c(S(=O)(=O)O)cc(S(=O)(=O)O)c(N)c4C3=O)c(OC)c2)ccc1NN=C1C=Cc2c(S(=O)(=O)O)cc(S(=O)(=O)O)c(N)c2C1=O | active |
| C[C@@H]1CN([C@H](C)CO)C(=O)Cc2cc(NS(=O)(=O)c3cccs3)ccc2O[C@H]1CN(C)Cc1ccc(-c2ccccc2)cc1 | inactive |
| COc1ccc(NC(=O)N(C)C[C@@H]2Oc3ccc(NC(=O)CCCCCC(=O)Nc4ccccc4N)cc3C(=O)N([C@H](C)CO)C[C@@H]2C)cc1 | inactive |
| C[C@H](CO)N1C[C@H](C)[C@H](CN(C)Cc2ccc(C(F)(F)F)cc2)Oc2c(NC(=O)Nc3ccc4c(c3)OCO4)cccc2C1=O | inactive |
| COc1ccc(C(=O)CC(=O)c2ccc(C(C)(C)C)cc2)cc1 | active |
| C[C@H](CO)N1C[C@H](C)[C@H](CN(C)Cc2ccc(C(F)(F)F)cc2)Oc2c(NS(=O)(=O)c3ccc(Cl)cc3)cccc2C1=O | active |
| NC(=O)NCC#Cc1ccc2c(c1)[C@]1(C(=O)N2)[C@H](C(=O)N2CCN(c3ncccn3)CC2)[C@H]2C(=O)O[C@H](c3ccccc3)[C@H](c3ccccc3)N2[C@@H]1c1ccc(OCCO)cc1 | inactive |
| COc1ccc([C@@H]2CC(=O)c3c(O)cc(O[C@@H]4O[C@H](CO[C@@H]5O[C@@H](C)[C@H](O)[C@@H](O)[C@H]5O)[C@@H](O)[C@H](O)[C@H]4O)cc3O2)cc1O | inactive |

| Compound | cytotoxicity call |
| --- | --- |
| COc1ccccc1CNC(=O)C[C@H]1C[C@@H]2c3cc(NC(=O)NC4CCCC4)ccc3O[C@@H]2[C@@H](CO)O1 | inactive |
| O=C(C[C@H]1CC[C@@H](NC(=O)Cc2ccccn2)[C@H](CO)O1)NCCc1ccncc1 | inactive |
| C[C@H](CO)N1C[C@H](C)[C@H](CN(C)CC2CC2)Oc2ccc(NS(=O)(=O)c3cccs3)cc2C1=O | inactive |
| COc1ccc(NC(=O)Nc2ccc3c(c2)C(=O)N([C@@H](C)CO)C[C@@H](C)[C@@H](CN(C)C(=O)Nc2ccc4c(c2)OCO4)OCCCC[C@@H](C)O3)cc1 | inactive |
| C[C@H]1CCCCO[C@H](CN(C)C(=O)NC2CCCCC2)[C@@H](C)CN([C@@H](C)CO)C(=O)c2cc(NS(=O)(=O)c3cccs3)ccc2O1 | inactive |
| C[C@@H]1CN([C@@H](C)CO)C(=O)c2cc(NC(=O)Nc3cccc4ccccc34)ccc2O[C@H]1CN(C)Cc1ccc(-c2ccccc2)cc1 | inactive |
| C[C@@H]1CN([C@H](C)CO)C(=O)c2cc(NC(=O)CCCN(C)C)ccc2O[C@H]1CN(C)Cc1ccncc1 | inactive |
| CCC(CCC(C)C1CCC2C3CC=C4CC(O)CCC4(C)C3CCC12C)C(C)C (stereo not drawn) [beta-SITOSTEROL ] | inactive |
| C[C@H]1CN([C@@H](C)CO)C(=O)c2cc(NS(C)(=O)=O)ccc2O[C@H]1CN(C)Cc1ccc2c(c1)OCO2 | inactive |
| COc1ccc(S(=O)(=O)N(C)C[C@@H]2Oc3c(NC(=O)NC(C)C)cccc3C(=O)N([C@H](C)CO)C[C@@H]2C)cc1 | inactive |
| C[C@H]1CN([C@@H](C)CO)C(=O)c2cc(C#CC3(O)CCCC3)cnc2O[C@@H]1CN(C)C(=O)Cc1ccncc1 | inactive |
| COc1ccc(COCC23Oc4ccccc4[C@H]([C@H]2CO[Si](C)(C)C(C)(C)C)n2c(c4ccccc4c(-c4ccccc4)c2=O)N3C)cc1 | active |
| C[C@H]1CN([C@@H](C)CO)C(=O)c2cc(NC(=O)Nc3ccc(C(F)(F)F)cc3)ccc2O[C@H]1CN(C)Cc1ccc(C(=O)Nc2ccccc2N)cc1 | active |
| COc1ccc(S(=O)(=O)N(C)C[C@H]2OCCCC[C@H](C)Oc3ccc(NC(=O)C4CCCCC4)cc3C(=O)N([C@H](C)CO)C[C@H]2C)cc1 | inactive |
| C[C@H](CO)N1C[C@H](C)[C@H](CN(C)C(=O)Nc2ccccc2)Oc2ccc(NC(=O)Nc3ccc(C(F)(F)F)cc3)cc2CC1=O | inactive |
| C[C@@H]1CN([C@@H](C)CO)C(=O)c2cc(-c3cccc(C#N)c3)cnc2O[C@@H]1CN(C)C(=O)C1CCOCC1 | inactive |
| C[C@@H]1CN([C@@H](C)CO)C(=O)Cc2cc(NC(=O)Cc3cn(C)c4ccccc34)ccc2O[C@H]1CN(C)Cc1ccc(-c2ccccc2)cc1 | inactive |
| Cc1ccc(S(=O)(=O)Nc2ccc3c(c2)C(=O)N([C@H](C)CO)C[C@H](C)[C@H](CN(C)Cc2ccc(C(F)(F)F)cc2)O3)cc1 | inactive |
| C[C@@H]1CCCCO[C@@H](CN(C)Cc2ccc(C(F)(F)F)cc2)[C@H](C)CN([C@@H](C)CO)C(=O)c2cc(NC(=O)Nc3ccc(C(F)(F)F)cc3)ccc2O1 | active |
| CC(NCCc1ccc(O)cc1)C(O)c1ccc(O)cc1.Cl (stereo not drawn) | inactive |
